From the supplement of paper PMC10849652
The full data set covers some 8,800 targets. This sample favours those with a hit. About 0.5% of all pairs of compound and target were hits. Values without a mark were called inactive.

Experiments:
Test in all cases: log2 fold change, soluble protein after heating vs DMSO (PISA); higher = thermal stabilisation; K562 lysate, 10 uM; active = over 0.2 and 3.5 SD of the protein, either way, in both replicates (recomputed)
erlotinib = compound: C#Cc1cccc(Nc2ncnc3cc(OCCOC)c(OCCOC)cc23)c1 [erlotinib]
In short: (§1)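 Pellets of K562 cells were dounce-homogenised in PBS pH 7.4 with 1 mM MgCl2, and the crude extract was held at 1 mg/mL protein for a 30 min treatment with 10 μM compound. Aliquots were heated for 3 min over 48°C-58°C and pooled before NP-40 was added to 0.5% at 4°C. The supernatant from 21,000xg for 90 min was quantified by TMTpro 16plex LC-MS/MS with channel sums equalised. Values are reported from duplicates as log-two fold change in thermal stability relative to solvent controls.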

[1] = compound: C/C(=N\NC(=O)C1=CC(=CC=C1)S(=O)(=O)N2CCOCC2)/C3=C(C=CC(=C3)Cl)O
In short: as §1

[2] = compound: C1=CC(=CC=C1C2=NC3=C(N2)C=C(C=C3)C(=O)N)OC4=CC=C(C=C4)Cl
In short: as §1

[3] = compound: C1=CC2=C(C=CC(=C2)/C=C\3/C(=O)NC(=NCC4=CC=CS4)S3)N=C1
In short: as §1

[4] = compound: C1=CC2=NC=CN=C2C=C1/C=C/3\C(=O)NC(=O)S3
In short: as §1

[5] = compound: C1=CC=C(C=C1)C2=NC(=C(N2)C3=CC=NC=C3)C4=CC(=C(C=C4)Cl)O
In short: as §1

[6] = compound: C1=CC=C2C(=C1)C3=NNC4=CC=CC(=C43)C2=O
In short: as §1

[7] = compound: C1CCN(C1)C(=O)NC2=CC=CC(=C2)NC3=NC=C(C(=N3)NCCC4=CN=CN4)Br
In short: as §1

[8] = compound: C1CN(CCC1(CC2=CC=C(C=C2)Cl)N)C3=NC=NC4=C3C=CN4
In short: as §1

IRAK-1-4 Inhibitor I = compound: C1COCCN1CCN2C3=CC=CC=C3N=C2NC(=O)C4=CC(=CC=C4)[N+](=O)[O-] [IRAK-1-4 Inhibitor I]
In short: as §1

ibrutinib = compound: C=CC(=O)N1CCC[C@@H](n2nc(-c3ccc(Oc4ccccc4)cc3)c3c(N)ncnc32)C1 [ibrutinib]
In short: as §1

[9] = compound: CC(=O)c1cnc2ccc(-c3cc(Cl)c(O)c(Cl)c3)nc2c1N[C@H]1CC[C@H](CN(C)C)CC1
In short: as §1

ralimetinib = compound: CC(C)(C)Cn1c(N)nc2ccc(-c3[nH]c(C(C)(C)C)nc3-c3ccc(F)cc3)nc21 [ralimetinib]
In short: as §1

[10] = compound: CC(C)(O)CC(=O)NCCn1ccc2ncnc(Nc3ccc(Oc4cccc(C(F)(F)F)c4)c(Cl)c3)c21
In short: as §1

[11] = compound: CC(C)C1=C2N=C(C=C(N2N=C1)NCC3=CC=CC=C3)NCCCCCCN
In short: as §1

[12] = compound: CC1=C(C(CC(=O)N1)C2=CC=C(C=C2)C(F)(F)F)C(=O)NC3=C(C=C4C(=C3)C=NN4)F
In short: as §1

[13] = compound: CC1=C(C2=C(C=C1)C(=O)C3=CC=CC=C3N2CCCN)C
In short: as §1

[14] = compound: CC1=C(C=C(C=C1)NC(=O)C2=CC(=CC=C2)C(C)(C)C#N)NC3=CC4=C(C=C3)N=CN(C4=O)C
In short: as §1

[15] = compound: CC1=C(C=C(C=C1)NC(=O)C2=CC(=CC=C2)N(C)C)NC(=O)C3=CC=C(C=C3)O
In short: as §1

[16] = compound: CC1=CC=C(C=C1)SC2=C3C=C(SC3=CN=C2)C(=O)N
In short: as §1

UniProt Q9UPU9, sequence (Q9UPU9 whole entry, looked up): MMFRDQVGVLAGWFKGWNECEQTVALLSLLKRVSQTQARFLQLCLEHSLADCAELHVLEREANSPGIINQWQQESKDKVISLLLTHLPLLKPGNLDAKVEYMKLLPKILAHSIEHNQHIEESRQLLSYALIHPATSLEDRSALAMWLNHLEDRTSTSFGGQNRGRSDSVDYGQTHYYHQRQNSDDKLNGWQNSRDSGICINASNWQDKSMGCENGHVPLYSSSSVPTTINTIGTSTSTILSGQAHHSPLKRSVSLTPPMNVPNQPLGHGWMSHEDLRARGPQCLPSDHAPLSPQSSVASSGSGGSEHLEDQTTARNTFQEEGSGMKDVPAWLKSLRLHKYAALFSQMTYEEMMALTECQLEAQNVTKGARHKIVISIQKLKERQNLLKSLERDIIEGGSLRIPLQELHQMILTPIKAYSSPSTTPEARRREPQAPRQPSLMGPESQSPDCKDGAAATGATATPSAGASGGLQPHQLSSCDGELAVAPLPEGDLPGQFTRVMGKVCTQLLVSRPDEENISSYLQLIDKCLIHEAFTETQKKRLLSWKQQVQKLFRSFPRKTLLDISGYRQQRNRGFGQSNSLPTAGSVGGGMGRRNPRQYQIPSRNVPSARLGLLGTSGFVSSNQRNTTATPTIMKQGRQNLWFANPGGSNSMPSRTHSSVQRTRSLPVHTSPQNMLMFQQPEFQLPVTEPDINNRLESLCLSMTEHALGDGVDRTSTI
UniProt Q99643, sequence (Q99643 whole entry, looked up): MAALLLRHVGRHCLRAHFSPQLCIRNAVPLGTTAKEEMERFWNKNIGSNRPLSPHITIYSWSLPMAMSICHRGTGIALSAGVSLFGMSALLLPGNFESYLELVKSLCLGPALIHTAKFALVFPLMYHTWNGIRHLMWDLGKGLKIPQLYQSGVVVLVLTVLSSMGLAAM
UniProt P78509, sequence (P78509 whole entry, looked up): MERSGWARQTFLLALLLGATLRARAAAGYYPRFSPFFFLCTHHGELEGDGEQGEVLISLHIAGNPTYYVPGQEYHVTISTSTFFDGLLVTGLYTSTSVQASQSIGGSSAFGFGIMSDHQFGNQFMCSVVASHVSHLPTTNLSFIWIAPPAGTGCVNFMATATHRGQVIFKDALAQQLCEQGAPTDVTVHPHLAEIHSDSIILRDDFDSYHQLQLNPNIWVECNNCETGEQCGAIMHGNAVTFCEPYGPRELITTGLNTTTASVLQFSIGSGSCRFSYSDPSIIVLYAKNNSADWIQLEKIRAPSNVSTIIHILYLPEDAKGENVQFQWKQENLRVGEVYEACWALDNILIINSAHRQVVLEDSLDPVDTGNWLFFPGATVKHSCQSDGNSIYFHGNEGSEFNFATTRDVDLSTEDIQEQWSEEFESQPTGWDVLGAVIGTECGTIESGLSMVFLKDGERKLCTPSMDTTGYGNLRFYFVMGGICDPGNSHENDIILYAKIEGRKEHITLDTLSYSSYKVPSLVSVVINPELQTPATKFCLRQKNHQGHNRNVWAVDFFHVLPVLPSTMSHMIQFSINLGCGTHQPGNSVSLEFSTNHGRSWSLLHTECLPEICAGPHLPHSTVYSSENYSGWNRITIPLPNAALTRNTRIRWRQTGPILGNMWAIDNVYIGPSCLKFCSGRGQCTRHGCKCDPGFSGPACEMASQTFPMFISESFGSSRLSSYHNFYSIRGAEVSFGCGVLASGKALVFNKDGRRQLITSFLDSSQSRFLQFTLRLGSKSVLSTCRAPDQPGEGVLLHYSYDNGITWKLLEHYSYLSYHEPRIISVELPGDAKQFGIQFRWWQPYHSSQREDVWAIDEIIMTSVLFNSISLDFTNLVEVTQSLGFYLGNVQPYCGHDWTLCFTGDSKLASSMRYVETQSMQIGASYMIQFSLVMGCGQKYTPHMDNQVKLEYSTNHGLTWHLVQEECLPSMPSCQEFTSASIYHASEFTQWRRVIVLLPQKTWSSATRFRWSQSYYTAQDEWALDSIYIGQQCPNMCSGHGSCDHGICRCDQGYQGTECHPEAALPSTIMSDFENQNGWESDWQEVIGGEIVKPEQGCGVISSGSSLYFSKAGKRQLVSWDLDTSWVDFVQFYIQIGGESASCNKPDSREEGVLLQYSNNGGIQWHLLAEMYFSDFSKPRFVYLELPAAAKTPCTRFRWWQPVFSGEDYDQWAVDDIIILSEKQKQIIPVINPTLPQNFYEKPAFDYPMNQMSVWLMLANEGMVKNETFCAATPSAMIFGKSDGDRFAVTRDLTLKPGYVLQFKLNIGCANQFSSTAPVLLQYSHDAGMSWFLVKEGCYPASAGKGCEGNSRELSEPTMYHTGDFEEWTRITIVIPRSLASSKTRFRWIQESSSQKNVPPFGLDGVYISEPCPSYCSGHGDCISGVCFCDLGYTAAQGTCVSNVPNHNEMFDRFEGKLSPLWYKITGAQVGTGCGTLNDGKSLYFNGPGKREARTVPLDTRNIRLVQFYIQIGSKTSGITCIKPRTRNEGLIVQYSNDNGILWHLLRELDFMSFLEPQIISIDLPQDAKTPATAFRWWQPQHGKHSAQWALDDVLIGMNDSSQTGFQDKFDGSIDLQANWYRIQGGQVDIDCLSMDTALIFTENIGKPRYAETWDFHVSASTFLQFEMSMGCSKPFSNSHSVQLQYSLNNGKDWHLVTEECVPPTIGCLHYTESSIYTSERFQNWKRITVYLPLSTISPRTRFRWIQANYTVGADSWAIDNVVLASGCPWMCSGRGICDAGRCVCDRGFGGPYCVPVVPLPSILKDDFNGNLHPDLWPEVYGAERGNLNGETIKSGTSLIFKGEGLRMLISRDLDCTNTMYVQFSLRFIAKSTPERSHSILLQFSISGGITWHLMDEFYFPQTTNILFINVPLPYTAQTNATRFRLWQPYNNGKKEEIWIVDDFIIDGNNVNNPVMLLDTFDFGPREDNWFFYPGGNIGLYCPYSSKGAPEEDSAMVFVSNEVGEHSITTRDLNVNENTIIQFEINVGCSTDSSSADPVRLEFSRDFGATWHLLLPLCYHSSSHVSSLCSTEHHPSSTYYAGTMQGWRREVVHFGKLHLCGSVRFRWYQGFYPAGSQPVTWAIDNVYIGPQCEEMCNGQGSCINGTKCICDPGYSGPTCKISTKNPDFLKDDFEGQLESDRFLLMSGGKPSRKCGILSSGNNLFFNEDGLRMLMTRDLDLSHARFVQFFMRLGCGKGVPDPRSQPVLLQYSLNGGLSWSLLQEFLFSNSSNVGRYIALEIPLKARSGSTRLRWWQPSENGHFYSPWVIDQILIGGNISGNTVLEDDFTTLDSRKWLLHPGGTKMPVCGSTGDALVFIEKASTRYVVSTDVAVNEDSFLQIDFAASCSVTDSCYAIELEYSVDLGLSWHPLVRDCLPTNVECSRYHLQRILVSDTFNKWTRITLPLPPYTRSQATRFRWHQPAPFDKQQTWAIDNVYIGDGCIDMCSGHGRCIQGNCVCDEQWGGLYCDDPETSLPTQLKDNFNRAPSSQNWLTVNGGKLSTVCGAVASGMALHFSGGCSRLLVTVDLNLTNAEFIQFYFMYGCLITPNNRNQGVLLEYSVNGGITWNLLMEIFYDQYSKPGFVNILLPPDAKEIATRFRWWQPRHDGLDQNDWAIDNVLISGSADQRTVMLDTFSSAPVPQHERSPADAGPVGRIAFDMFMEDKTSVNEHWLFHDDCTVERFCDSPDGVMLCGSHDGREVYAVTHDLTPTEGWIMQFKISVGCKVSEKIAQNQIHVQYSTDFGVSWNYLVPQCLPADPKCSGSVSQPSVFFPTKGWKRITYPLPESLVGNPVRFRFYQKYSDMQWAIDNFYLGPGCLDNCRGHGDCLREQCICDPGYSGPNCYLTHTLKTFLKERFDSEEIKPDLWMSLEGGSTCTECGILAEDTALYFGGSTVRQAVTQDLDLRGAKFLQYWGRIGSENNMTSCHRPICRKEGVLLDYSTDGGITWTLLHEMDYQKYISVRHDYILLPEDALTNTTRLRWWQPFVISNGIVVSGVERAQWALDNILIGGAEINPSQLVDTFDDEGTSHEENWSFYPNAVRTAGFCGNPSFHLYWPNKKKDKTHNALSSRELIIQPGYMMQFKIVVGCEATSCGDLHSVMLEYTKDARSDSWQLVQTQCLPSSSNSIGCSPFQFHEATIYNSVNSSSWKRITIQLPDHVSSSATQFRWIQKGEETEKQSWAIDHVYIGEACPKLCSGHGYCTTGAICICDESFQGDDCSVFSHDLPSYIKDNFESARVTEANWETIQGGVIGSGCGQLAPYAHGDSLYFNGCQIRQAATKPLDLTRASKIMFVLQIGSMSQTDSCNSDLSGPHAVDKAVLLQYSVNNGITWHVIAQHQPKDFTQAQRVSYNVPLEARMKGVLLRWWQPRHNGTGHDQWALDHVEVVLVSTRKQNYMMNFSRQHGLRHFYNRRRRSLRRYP
UniProt P55735, sequence (P55735 whole entry, looked up): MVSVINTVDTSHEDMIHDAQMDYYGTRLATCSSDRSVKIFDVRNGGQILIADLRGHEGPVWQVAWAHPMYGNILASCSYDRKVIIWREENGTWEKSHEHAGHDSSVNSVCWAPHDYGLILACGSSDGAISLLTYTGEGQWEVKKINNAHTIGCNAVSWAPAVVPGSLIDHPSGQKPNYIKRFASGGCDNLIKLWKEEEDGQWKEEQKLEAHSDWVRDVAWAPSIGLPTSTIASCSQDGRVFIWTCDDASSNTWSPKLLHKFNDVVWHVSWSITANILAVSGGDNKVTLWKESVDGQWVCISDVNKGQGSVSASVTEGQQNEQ
UniProt Q9BUV8, sequence (Q9BUV8 whole entry, looked up): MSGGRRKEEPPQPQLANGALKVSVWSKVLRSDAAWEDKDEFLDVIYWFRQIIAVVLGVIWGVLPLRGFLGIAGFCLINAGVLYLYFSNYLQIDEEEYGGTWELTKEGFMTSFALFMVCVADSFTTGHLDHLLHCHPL

Target	log2 fold change (erlotinib)	log2 fold change [1]	log2 fold change [2]	log2 fold change [3]	log2 fold change [4]	log2 fold change [5]	log2 fold change [6]	log2 fold change [7]	log2 fold change [8]	log2 fold change (IRAK-1-4 Inhibitor I)	log2 fold change (ibrutinib)	log2 fold change [9]	log2 fold change (ralimetinib)	log2 fold change [10]	log2 fold change [11]	log2 fold change [12]	log2 fold change [13]	log2 fold change [14]	log2 fold change [15]	log2 fold change [16]
RELN (UniProt P78509)	0.012	0.004	0.014	0.025	0.001	0.033	-0.015	0.042	0.058	0.002	0.011	-0.237 (active)	0.011	-0.038	-0.039	-0.01	0	-0.002	0.041	0.09
RETSAT (UniProt Q6NUM9)	-0.092	0.054	0.026	0.021	-0.092	-0.004	-0.152	-0.077	-0.052	0.148	-0.091	0.073	-0.057	-0.134	0.07	–	-0.113	0.226	-0.015	-0.24
SDHC (UniProt Q99643)	0.013	0.002	0.001	0	-0.048	-0.01	0.02	-0.02	-0.067	0.032	0.033	-0.012	0.064	-0.035	-0.05	-0.015	-0.013	-0.026	0.023	0.044
RAB5IF isoform 5 (UniProt Q9BUV8)	0.193	0.021	0.082	0.001	-0.052	–	-0.036	-0.065	0.034	–	-0.039	-0.029	–	–	-0.163	0.086	-0.165	–	–	0.073
SEC13 isoform 3 (UniProt P55735)	0.032	0.02	0.009	-0.019	0	-0.001	-0.033	-0.019	0.006	-0.028	-0.084	-0.025	0.024	-0.01	-0.015	-0.005	0.034	-0.032	0.031	-0.014
SAMD4A (UniProt Q9UPU9)	-0.172	-0.014	0.11	0.097	-0.153	0.11	-0.041	-0.046	0.013	0.063	-0.014	0.052	0.395	0.097	0.094	–	-0.008	0.025	0.196	0.088
RAP1B (UniProt F5GZG1)	-0.028	0.332	0.101	-0.048	-0.206	–	-0.08	-0.081	0.04	–	0.01	-0.021	–	–	0.061	0.036	0.019	-0.124	–	0.117
RECQL5 (UniProt O94762)	0.046	-0.093	0.282	0.083	0.005	-0.002	0.012	-0.062	0.036	0.006	0.014	-0.335	0.035	-0.015	0.055	0.03	-0.066	-0.044	0.035	-0.001
SAMHD1 (UniProt Q9Y3Z3)	0.035	0.036	0.004	0.015	0.005	-0.021	-0.057	-0.065	0.035	0.013	-0.009	-0.022	0.056	-0.004	-0.002	0.003	-0.017	0.006	0.067	-0.003
